Screens: PubChem BioAssay, The Scripps Research Institute Molecular Screening Center
Hits are enriched below; roughly 2.4% of the tested compounds scored in any of these assays.
M1 PAM parental: M1 PAM counterscreen hit in parental CHO-K1 cells | AID 602247 | 360,000 compounds, 0.02% hits | activation, % at 3 µM | ATP EC20, Fluo-8 calcium fluorescence; 0% at ATP EC20, 100% at ATP max;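 active = activation above the run cutoff, the mean activation of all test compounds plus 3 SD, cut at about 40% in these data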;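 note: peak over basal fluorescence ratio in a 140 s read after ATP addition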
CHRM1 PAM: human CHRM1 positive allosteric modulation. CHO-K1 hM1, Fluo-8 calcium fluorescence, ACh EC20; 0% = ACh EC20, 100% = maximal ACh. P11229. AID 588819. 360,000 compounds, 0.088% hits. activation, % at 3 µM; in the data active = activation above about 19%, passing the limit was not always enough
Target sequence (P11229 whole entry, looked up): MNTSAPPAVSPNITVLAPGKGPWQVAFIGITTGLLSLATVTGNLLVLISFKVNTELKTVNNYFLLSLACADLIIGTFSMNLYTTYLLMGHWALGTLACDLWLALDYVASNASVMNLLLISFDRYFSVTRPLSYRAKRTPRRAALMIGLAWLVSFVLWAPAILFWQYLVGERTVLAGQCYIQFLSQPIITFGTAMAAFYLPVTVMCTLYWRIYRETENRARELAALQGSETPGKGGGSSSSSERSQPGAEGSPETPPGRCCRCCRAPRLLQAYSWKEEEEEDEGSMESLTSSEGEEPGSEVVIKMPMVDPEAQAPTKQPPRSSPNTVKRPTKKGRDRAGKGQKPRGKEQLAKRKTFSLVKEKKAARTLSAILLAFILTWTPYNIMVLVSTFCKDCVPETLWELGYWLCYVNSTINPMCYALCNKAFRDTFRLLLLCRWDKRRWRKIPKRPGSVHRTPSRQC
M1 antag: antagonists of human M1 muscarinic receptor; P11229; CHO-K1 hM1, Fluo-8 calcium fluorescence, ACh EC80 antagonist; inhibition, % at 3 µM; 360,000 compounds, 1.3% hits;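 active = percent inhibition above its own plate's cutoff, namely the mean of that plate's compound wells plus 3 SD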;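 note: peak over basal fluorescence ratio during 140 s after agonist addition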
M1 ag parental: M1 agonist counterscreen hit in parental CHO-K1 cells; Fluo-8 calcium fluorescence; scaled to maximal ATP response, vehicle zero; activation, % at 3 µM; 360,000 compounds, 0.48% hits; AID 602248; in the data active = activation above about 15%;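 note: untransfected CHO-K1 host cells lacking M1 receptor as counterscreen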
CHO-K1 Ca antag: nonselective inhibitor or artifact in parental CHO-K1 cells; 360,000 compounds, 0.6% hits; ATP-induced calcium, Fluo-8 fluorescence; inhibition, % at 3 µM; AID 602250;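 active = inhibition above a per-plate cutoff, the plate's mean sample inhibition plus 3 SD, cut at about 24% in these data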
CHRM1 agonist: human M1 muscarinic receptor agonism | 360,000 compounds, 0.33% hits | CHO-K1 hM1, Fluo-8 calcium fluorescence, agonist mode; 0% DMSO, 100% acetylcholine EC100 | P11229 | activation, % at 3 µM;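 active = activation above the run's mean compound activation plus 3 SD, cut at about 16% in these data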;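 note: peak over basal fluorescence ratio within a 140 s kinetic read after compound addition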
Hits are given with their value; - = inactive.

SMILES	M1 PAM parental	CHRM1 PAM	M1 antag	M1 ag parental	CHO-K1 Ca antag	CHRM1 agonist
Cc1cc(-c2ccc(C)c(S(=O)(=O)Nc3cc(C)on3)c2)on1	-	-	-	-	-	-
COc1cccc(C(=O)Nc2ccccc2N2CCOCC2)c1	-	-	-	91	68	-
O=C(CNC(=O)c1ccccc1F)NCCc1ccccc1F	-	-	27.9	-	-	-
Cc1ccc(NC(=O)C2(NC(=O)c3ccccn3)CCCCC2)cc1Br	-	-	-	-	-	-
CC(C)(C)c1nnc(N/N=C/c2cc(Br)ccc2O)n(N)c1=O	-	-	35	-	-	-
CC(C)=CCN1CCN(Cc2cccn2-c2ncccn2)CC1CCO (configuration not stated)	-	-	-	-	-	-
Cc1ccc(S(=O)(=O)N2CCN(C(=O)CN3C(=O)CNC3=O)CC2)cc1	-	-	-	-	-	-
COc1ccc(NS(=O)(=O)c2ccc(OCC(=O)N3CCCC3)cc2)cc1	-	-	-	17	-	-
CCCC(C)CO (configuration not stated)	-	-	-	-	-	-
O=[N+]([O-])c1cccc(-c2cc3cccc[n+]3cc2-c2cccc([N+](=O)[O-])c2)c1	-	-	-	-	-	-
CCOC(=O)c1cnc2c(CC)cccc2c1NCCN1CCOCC1	-	-	64.1	-	-	-
O=C(C1CCN(c2nnc(-n3cccc3)s2)CC1)N1CCN(c2cccc(C(F)(F)F)c2)CC1	-	-	40	-	-	-
COc1cc(-c2cc3nc(NCCOc4ccccc4)ccn3n2)cc(OC)c1OC	-	-	-	-	-	-
Cc1nc(C(=O)NCc2ccccc2)sc1C1(C)CC(c2ccccc2)=NO1 (configuration not stated)	-	-	-	-	-	17
Cc1cccc(C(=O)Oc2ccc(/C=N/NC(=O)c3ccc(O)cc3)cc2)c1	-	-	41.5	-	-	-
CC(Sc1nc(N)cc(=O)[nH]1)C(=O)Nc1cccc(Cl)c1 (configuration not stated)	-	-	-	-	-	-
CCCOc1ccc(C(=O)NNC(=S)NC(=O)c2ccccc2[N+](=O)[O-])cc1	-	-	-	15	-	-
O=C(NC1CC(=O)N(c2ccc(Cl)cc2)C1)C1CC1 (configuration not stated)	-	-	-	-	-	-
COc1cccc(-c2nn(C)c3sc(C(=O)N4CCN(c5ccccn5)CC4)cc23)c1	-	-	22.0	-	-	-
COc1cccc(CC2(CO)CCCN(C/C=C/c3ccccc3OC)C2)c1 (configuration not stated)	-	-	-	-	-	-
CCC(NC(=O)c1cc(COc2cc(C)c(Cl)c(C)c2)on1)c1ccncc1 (configuration not stated)	-	-	-	16.6	-	-
COc1cccc(/C=N/n2c(-c3n[nH]c4c3CCC4)n[nH]c2=S)c1OC	-	-	76	-	-	-
CCCCN(CCCC)/C(N)=N/c1nc(C)cc(C)n1	-	-	-	-	-	-
C=CCOc1ccc(/C=C\c2nc(O)c([N+](=O)[O-])c(=O)[nH]2)cc1OCC	-	27	-	-	-	-
NC(=O)c1cc(-c2ccccc2)sc1NC(=O)CN1CCCCC1	-	-	-	-	25	-
SMILES	M1 PAM parental	CHRM1 PAM	M1 antag	M1 ag parental	CHO-K1 Ca antag	CHRM1 agonist
Nc1c(C(=O)Nc2nccs2)sc2nc(-c3cccs3)cc(C(F)(F)F)c12	-	-	37	27	38	28
COc1ccccc1C(CNC(=O)c1ccc(NS(=O)(=O)c2ccc(F)c(C)c2)cc1)N(C)C (configuration not stated)	-	-	-	-	-	27.8
CN(c1ccccc1)S(=O)(=O)c1cccc(NC(=O)c2ccncc2)c1	-	-	-	15.2	-	-
CC(=O)c1c(N2CCN(C)CC2)nc(=S)n(-c2cc(C)ccc2C)c1C	-	-	-	-	-	-
CCCCCCn1nc(C(=O)OCC(=O)c2c(N)n(C)c(=O)n(C)c2=O)c2ccccc2c1=O	-	-	39	-	-	-
Cc1ccc(C(=O)NCCSc2snnc2C)cc1	-	-	-	-	43	-
Cc1ccccc1C(C)NC(=O)COC(=O)Cn1cc(C(F)(F)F)ccc1=O (configuration not stated)	-	-	-	-	-	-
CCOC(=O)N1CCN(C(=S)NC(=O)c2ccc(F)c(F)c2)CC1	-	-	-	-	-	-
CCC(C)NC(=O)c1ccc(N2CC3CC(C2)c2cccc(=O)n2C3)c(NC(=O)c2c(F)cccc2F)c1 (configuration not stated)	-	-	-	-	-	22.4
O=C(N/N=C/c1ccccn1)c1cccc(S(=O)(=O)N2CCCC2)c1	-	-	-	-	-	-
Cn1c(=O)c2[nH]c(CCCCCCCCc3nc4ccccc4[nH]3)nc2n(C)c1=O	-	-	37	-	-	-
CC(C)CCOc1ccc(C2(C)NC(=O)NC2=O)cc1 (configuration not stated)	-	-	-	-	-	-
O=c1c2c(-c3ccccc3)csc2nc2c3ccccc3c(NCCN3CCOCC3)nn12	-	-	92	-	-	-
CN(C)S(=O)(=O)N1CCC(Oc2cccc(C(=O)NC3CCCCC3)c2)CC1	-	-	-	-	-	-
Cn1c(-c2ccccc2)cnc1NCc1cc2c(cc1[N+](=O)[O-])OCO2	-	-	-	-	-	-
CCN1CCN(CC2CC3C=CC2C3)CC1 (configuration not stated)	-	-	-	-	-	-
Cc1ccc(SCCN2CCN(CCc3ccccc3)CCC2=O)cc1	-	-	-	-	-	-
CN(C)c1ccc(/C=C(\C#N)C(=O)c2ccccc2)cc1	-	-	75.6	45.5	37.9	124.7
CCOC(=O)C1CCCN(c2nc3c(C)cccn3c(=O)c2/C=C(\C#N)C(=O)NCc2ccco2)C1 (configuration not stated)	-	-	76	-	-	62
CC1=Nc2ccccc2/C1=C/c1sc(=N)n(-c2nccs2)c1O	-	-	34	-	25	-
COc1ccc(OC)c(NC(=O)C2C3C=CC(C3)C2C(=O)NCc2cccnc2)c1 (configuration not stated)	-	-	-	-	-	-
Cc1cc(OC(=O)c2c(Cl)cc(Cl)cc2Cl)nc(C)n1	-	24.4	-	-	-	-
